Common to all, as to format: functional
For assay [1], the system named is Plasmodium falciparum. Briefly: GSK_TCMDC: Inhibition of Plasmodium falciparum 3D7 in whole red blood cells, using parasite LDH activity as an index of growth. Test compounds present at 2uM.
Assay [2] has as its system Plasmodium falciparum. In words: GSK_TCMDC: Inhibition of Plasmodium falciparum Dd2 in whole red blood cells, using parasite LDH activity as an index of growth. Test compounds present at 2uM.
A further assay relates to HepG2. Briefly: GSK_TCMDC: Percent inhibition of human HepG2 cell line. Test compounds present at 10uM.

For orientation: Inhibition means the relative decrease from the control value, in per cent. A high value points to a strong effect. On to `COc1ccc(CCOc2c(C)nc(N)nc2N)cc1OC.Cl`, for which the Inhibition with Plasmodium falciparum [1] was 96%; with Plasmodium falciparum [2], 22%; in the assay with HepG2, 66%.
Take `CN1CCC(NCc2cccc(-c3nn(C)c4nc(NC5CCCC5)ncc34)c2)CC1`: the Inhibition turned out to be 98% with Plasmodium falciparum [1], 44% in the assay with Plasmodium falciparum [2] and 1% with HepG2.
Regarding `O=C(CN1CCN(C(=O)c2ccco2)CC1)Nc1ccc(Br)cc1Cl`, the Inhibition stood at 88% in the assay with Plasmodium falciparum [1], 79% with Plasmodium falciparum [2] and 10% in the assay on HepG2.
In the same order, the values of `CN1CCC(c2nc(N)no2)C1.O=C(O)C(=O)O` (stereo not drawn) are 95%, 2% and 15%.
The matching figures for `CCOC(=O)c1cnc2c(OC)cc(OC)c(Cl)c2c1Nc1cccc(C)c1`: 95%, 20% and 0%.
In the case of `O=C(Nc1ccc(Cl)cc1)Nc1ccc(Cn2ncc(N3CCCNCC3)c(Cl)c2=O)cc1.O=C(O)C(F)(F)F`, the Inhibition was 85% with Plasmodium falciparum [1], 11% in the assay on Plasmodium falciparum [2] and 49% in the assay on HepG2.
`CCSc1nnc(C2CCCN(CC(=O)Nc3cc(C(F)(F)F)ccc3Cl)C2)n1CC` (stereo not drawn): the Inhibition in the assay on Plasmodium falciparum [1] is 99%; with Plasmodium falciparum [2], 96%; in the assay on HepG2, 0%.
`O=C(NCC1CCN(CC2CCCCC2)C1)c1cc(-c2cccc(Cl)c2)cs1.O=C(O)C(F)(F)F` (stereo not drawn): the Inhibition with Plasmodium falciparum [1] is 85%; in the assay on Plasmodium falciparum [2], 8%; with HepG2, 51%.
Turning to `COc1ccc2nccc([C@@H](O)CN3CCC(NC(=O)C(c4cc5ccccc5o4)N4CCN(c5ccc(F)cc5)CC4)CC3)c2c1` (stereo partly drawn), the Inhibition with Plasmodium falciparum [1] is 100%; in the assay with Plasmodium falciparum [2], 98%; with HepG2, 15%.
Consider `CCOc1ccc(-c2nonc2NC(=O)c2cccc(Cl)c2)cc1OCC`, for which the Inhibition in the assay on Plasmodium falciparum [1] turned out to be 100%; in the assay on Plasmodium falciparum [2], 99%; in the assay with HepG2 it was 0%.
In the same order, the values of `CCNc1cc(C(=O)N[C@@H](Cc2cccc(F)c2)[C@H](O)CNC(C)CCCC(C)C)cc(N2CCCCS2(=O)=O)c1.Cl` (stereo partly drawn) are 98%, 97% and 0%.

Source of the values: ChEMBL document CHEMBL1157539, “Thousands of chemical starting points for antimalarial lead identification” (Nature, 2010).
